From PubChem BioAssay (NCATS)
Values without a mark were called inactive. Inconclusive results are not listed. Activity calls are given as the source filed them. Unless noted, the call rests on the fitted dose curve; in most records, active means well fitted curve in either direction with a large enough effect (not every such curve was filed as active); inconclusive means small, poorly fitted or top-dose-only effect, or another doubt; inactive means flat fitted curve, though single readings scatter.

Key:
[1] = biological target: Lysosomal acid glucosylceramidase (Homo sapiens) (UniProt P04062); test: Glucocerebrosidase-p2 (AID 348; in the data active means potency below about 10 µM; further: potency means the concentration at half of the fitted maximal effect); details: purified GBA, blue fluorogenic substrate, 40 min
Chain of Lysosomal acid glucosylceramidase (Homo sapiens) (P04062 whole entry, looked up): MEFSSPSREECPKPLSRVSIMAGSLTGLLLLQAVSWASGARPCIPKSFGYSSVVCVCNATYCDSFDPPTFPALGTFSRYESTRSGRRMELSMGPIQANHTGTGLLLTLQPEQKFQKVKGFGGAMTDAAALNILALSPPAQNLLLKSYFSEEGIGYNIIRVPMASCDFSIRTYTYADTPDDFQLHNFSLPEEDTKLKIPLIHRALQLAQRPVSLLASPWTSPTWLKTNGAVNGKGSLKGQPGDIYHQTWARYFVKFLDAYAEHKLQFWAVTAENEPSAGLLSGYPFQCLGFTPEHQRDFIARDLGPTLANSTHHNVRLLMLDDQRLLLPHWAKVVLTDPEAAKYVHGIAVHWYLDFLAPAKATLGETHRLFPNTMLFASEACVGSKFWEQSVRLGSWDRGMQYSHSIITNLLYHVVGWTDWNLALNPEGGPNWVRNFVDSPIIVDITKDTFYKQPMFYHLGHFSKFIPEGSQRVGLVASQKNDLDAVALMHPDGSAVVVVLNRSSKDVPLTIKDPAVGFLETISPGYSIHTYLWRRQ
In short: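 Normal human glucocerebrosidase (0.2 nM) with blue fluorogenic substrate (80 uM final) in citrate/phosphate pH 5.9 with 10mM sodium taurocholate, 0.01% tween-20; 40 min RT, NaOH/glycine stop; fluorescence Ex 365/Em 440; AC50 from a titration from 0.6 nM upwards.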

[2] = AP1 Signaling Pathway (AID 357); details: ME-180 AP-1-bla reporter, EGF-induced, beta-lactamase ratio, 5 h; at 7.69 µM (top of the series) unless noted;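 further: ME-180 reporter cells stimulated with EGF at its EC50 level; on the % scale 0 is the no-effect control and ±100 the full control effect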
In short: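 Beta-lactamase reporter under AP-1 response element, ME-180 background. Stimulus: EC50 EGF. Compound exposure 5 h, 37 °C. Detection: CCF4, 2.5 h RT, 460/530 nm. Values: AC50 from titration.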

[3] = biological target: Cytochrome P450 1A2 (Homo sapiens) (UniProt P05177); test: p450-cyp1a2 (AID 410; calls by dose curve; further: potency means the concentration at half of the fitted maximal effect;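 on activity change, negative = inhibition: -100% = full effect of reference inhibitor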); details: recombinant CYP1A2, luciferin-ME demethylation, luminescence; series mostly up to 11.4 µM
Chain of Cytochrome P450 1A2 (Homo sapiens) (P05177 whole entry, looked up): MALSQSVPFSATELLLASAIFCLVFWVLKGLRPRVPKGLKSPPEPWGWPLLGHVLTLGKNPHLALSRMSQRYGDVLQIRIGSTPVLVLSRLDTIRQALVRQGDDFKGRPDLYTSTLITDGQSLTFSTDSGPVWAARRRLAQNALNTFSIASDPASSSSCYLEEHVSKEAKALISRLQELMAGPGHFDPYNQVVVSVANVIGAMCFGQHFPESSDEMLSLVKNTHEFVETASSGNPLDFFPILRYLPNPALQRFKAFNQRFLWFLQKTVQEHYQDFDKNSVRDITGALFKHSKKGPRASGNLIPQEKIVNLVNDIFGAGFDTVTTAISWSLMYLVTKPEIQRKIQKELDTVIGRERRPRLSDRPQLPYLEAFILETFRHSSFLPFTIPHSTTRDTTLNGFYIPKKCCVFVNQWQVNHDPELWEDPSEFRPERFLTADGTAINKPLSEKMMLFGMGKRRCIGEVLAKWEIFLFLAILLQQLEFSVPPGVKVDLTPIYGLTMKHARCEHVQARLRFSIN
In short: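 O-Demethylation of luciferin 6' methyl ether by human CYP1A2 is monitored as luciferase luminescence. Substrate sits at Km (100uM); enzyme is 20nM. Values are scaled to 57 uM furafylline as maximal inhibition.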

[4] = NFAT Signaling Pathway (AID 444); details: Jurkat NFAT-bla M1, carbachol, beta-lactamase ratio, 5 h; at 7.69 µM (top of the series) unless noted;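 further: carbachol stimulus at about its EC50 of 1 µM final; on the % scale 0 is the no-effect control and ±100 the full control effect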
In short: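 Jurkat cells with NFAT-driven β-lactamase reporter and co-expressed M1 receptor, stimulated with carbachol (final 1 uM, ~EC50), compound titration, 5 h at 37 °C. CCF4 loaded 1 h at RT; 460/530 nm ratio gave %activity and AC50.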

[5] = Stat Signaling Pathway (AID 446); details: ME-180 (cervical carcinoma) SIE beta-lactamase reporter, IL-6 stimulated, 5 h; at 7.69 µM (top of the series) unless noted;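 further: ME-180 cervical cancer cells given 40 pM IL-6 alongside compound; SIE-controlled beta-lactamase reporter measured as 460/530 nm FRET emission ratio; on the % scale 0 is the no-effect control and ±100 the full control effect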
In short: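 Emission at 460 and 530 nm (excitation 405 nm) reports SIE-controlled beta-lactamase in ME-180 cells. Cells received compound with 40 pM IL-6 for 5 hrs at 37 C; data scaled between 300 pM IL-6 and 125 nM JAK-inhibitor controls.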

[6] = biological target: Glucocorticoid receptor (Homo sapiens) (UniProt P04150); test: GR-GFP Redistribution (AID 450;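 active means compounds whose dose series gives a full or clear partial fitted curve of increased nuclear translocation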; further: potency means the concentration at half of the fitted maximal effect); details: U2OS GR-GFP nuclear translocation, laser cytometry, 2 h
Chain of Glucocorticoid receptor (Homo sapiens) (P04150 whole entry, looked up, the tested form may be a part): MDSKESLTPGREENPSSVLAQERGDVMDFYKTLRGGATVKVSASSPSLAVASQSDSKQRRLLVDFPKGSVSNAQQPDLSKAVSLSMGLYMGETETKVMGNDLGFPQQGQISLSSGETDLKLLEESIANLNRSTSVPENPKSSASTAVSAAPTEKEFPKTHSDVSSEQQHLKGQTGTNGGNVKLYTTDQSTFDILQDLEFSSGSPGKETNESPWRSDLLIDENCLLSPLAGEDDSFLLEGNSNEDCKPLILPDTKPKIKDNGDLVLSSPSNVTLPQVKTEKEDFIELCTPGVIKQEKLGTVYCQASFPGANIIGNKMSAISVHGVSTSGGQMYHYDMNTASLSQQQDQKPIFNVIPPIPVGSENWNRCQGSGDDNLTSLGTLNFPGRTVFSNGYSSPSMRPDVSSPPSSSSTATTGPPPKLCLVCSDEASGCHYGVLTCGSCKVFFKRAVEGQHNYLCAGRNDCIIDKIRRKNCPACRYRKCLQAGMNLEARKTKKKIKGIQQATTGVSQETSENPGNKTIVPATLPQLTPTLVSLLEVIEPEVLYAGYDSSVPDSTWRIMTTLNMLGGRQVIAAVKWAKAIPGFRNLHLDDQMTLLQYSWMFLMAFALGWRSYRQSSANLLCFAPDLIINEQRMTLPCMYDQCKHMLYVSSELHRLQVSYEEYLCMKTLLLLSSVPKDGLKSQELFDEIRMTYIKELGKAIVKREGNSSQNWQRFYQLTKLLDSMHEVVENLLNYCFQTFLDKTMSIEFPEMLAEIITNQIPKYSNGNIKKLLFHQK

[7] = biological target: Glucocorticoid receptor (Homo sapiens) (UniProt P04150); test: GR-EFC Redistribution (AID 451; calls by dose curve; further: potency means the concentration at half of the fitted maximal effect); details: CHO-K1 GR-EFC translocation, beta-gal luminescence, 2 h
In short: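 CHO-K1 cells expressing nuclear EA and GR-ED fragments of b-gal; compounds titrated up to 46 uM final, 2 h at 37 C. GR nuclear translocation read as complemented b-gal luminescence after 1 h RT detection.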

[8] = biological target: Mitogen-activated protein kinase 10 (Mus musculus) (UniProt Q61831); test: JNK3 AlphaScreen Assay (AID 530); details: JNK3 lysate, c-Jun phosphorylation; series mostly up to 11.4 µM;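 further: kinase came from lysate of stimulated human HepG2 cells; signal reports phosphorylation of biotinylated GST-cJun 1-79 at Ser73 with 10 µM ATP; on the % scale 0 is the no-effect control and ±100 the full control effect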
In short: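 Activity was read by AlphaScreen after JNK3-containing HepG2 lysate (cytokine pre-activated) phosphorylated biotinylated GST-cJun with 10 uM ATP at room temperature. Phospho-Ser73 cJun antibody with Protein-A acceptor beads provided detection.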

[9] = biological target: 3',5'-cyclic-AMP phosphodiesterase 4B (Homo sapiens) (UniProt Q07343); test: qHTS Assay for Inhibitors of PDE-IV (AID 607; active means well fitted activation curve with a large enough effect in the main read-out, with a control signal flat, not every such curve was filed as active; further: % of control where 0% means no effect); details: HEK293 ACTOne CNG channel cells, membrane potential fluorescence; series mostly up to 22.9 µM
Chain of 3',5'-cyclic-AMP phosphodiesterase 4B (Homo sapiens) (Q07343 whole entry, looked up): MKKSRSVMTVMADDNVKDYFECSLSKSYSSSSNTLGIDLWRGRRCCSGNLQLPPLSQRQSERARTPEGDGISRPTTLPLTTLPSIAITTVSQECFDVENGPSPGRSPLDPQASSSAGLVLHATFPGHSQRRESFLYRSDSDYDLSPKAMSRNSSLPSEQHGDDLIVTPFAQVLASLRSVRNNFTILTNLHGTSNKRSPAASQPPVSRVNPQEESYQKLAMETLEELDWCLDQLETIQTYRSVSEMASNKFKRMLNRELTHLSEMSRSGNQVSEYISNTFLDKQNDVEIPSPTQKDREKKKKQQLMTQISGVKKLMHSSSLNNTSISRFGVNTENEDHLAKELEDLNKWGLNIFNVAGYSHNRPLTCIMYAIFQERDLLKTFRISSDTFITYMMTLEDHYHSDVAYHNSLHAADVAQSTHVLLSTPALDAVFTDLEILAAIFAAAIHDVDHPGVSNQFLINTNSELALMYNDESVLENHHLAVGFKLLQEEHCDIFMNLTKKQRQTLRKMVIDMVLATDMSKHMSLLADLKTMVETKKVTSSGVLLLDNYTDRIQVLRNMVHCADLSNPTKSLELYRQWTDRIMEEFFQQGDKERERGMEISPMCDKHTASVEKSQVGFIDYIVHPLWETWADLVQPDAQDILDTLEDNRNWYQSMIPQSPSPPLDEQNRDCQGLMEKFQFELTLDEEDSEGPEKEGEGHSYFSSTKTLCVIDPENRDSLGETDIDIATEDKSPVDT
In short: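 The readout is membrane depolarisation from a cAMP-sensing CNG channel, detected with a potential dye at ex 535/em 590. Cells were HEK293-derived (endogenous PDE-IV) at 1000 cells/well, titrated up to 22.9 uM final.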

SMILES | Potency [1] [µM] | activity change, negative = inhibition [2] [%] | Potency [3] | activity change, negative = inhibition [4] [%] | activity, negative = inhibition [5] [%] | Potency [6] [µM] | Potency [7] [µM] | Potency [8] | Potency [9] | activity change, negative = inhibition [3]
O=S1(=O)N[C@H]2CC[C@@H]3NS(=O)(=O)N[C@H]4CC[C@H](N1)N4S(=O)(=O)N23 | > 11.4 | -14.2 | inactive | 23.9 | -2.8 | > 46 | > 9.22 | inactive | inactive | –
O=C(O)[C@H]1[C@H](C(=O)O)[C@H](C(=O)O)C[C@@H]1C(=O)O | > 11.4 | -1.4 | inactive | 2.63 | 4.24 | > 46 | > 9.22 | inactive | inactive | –
CC(C)[C@]1(Cl)CC[C@@H]2[C@]3(C)CCC[C@@](C)(C(=O)O)[C@H]3C[C@H](Cl)[C@@]2(Cl)[C@H]1Cl | > 11.4 | -2.07 | inactive | 0.923 | 0.27 | > 46 | > 9.22 | inactive | inactive | –
CN(C)CCSCCO | > 11.4 | 7.7 | – | 2.29 | 9.73 | > 46 | > 9.22 | inactive | inactive | -14.3% [at 2.29 µM]
O=S(=O)(O)c1cc(N=[N+]([O-])c2cc(S(=O)(=O)O)c3ccccc3c2)cc2ccccc12 | > 11.4 | 5.38 | 1.26 µM (active) | 8.26 | -2.62 | > 46 | > 9.22 | inactive | inactive | –
OC[C@@H](O)CNc1ncnc2ccccc12 | > 11.4 | -1.31 | inactive | 9.96 | 2.66 | > 46 | > 9.22 | inactive | inactive | –
O=C(O)CCSc1ncnc2nc[nH]c12 | > 11.4 | 15.6 | inactive | 1.77 | 0.335 | > 46 | > 9.22 | inactive | inactive | –
c1ccc2c(CC3NCCN3)cccc2c1 | > 11.4 | 7.37 | inactive | -8.06 | 1.71 | > 46 | > 9.22 | inactive | inactive | –
O=C(O)[C@H](CCc1ccccc1)N1C(=O)c2ccccc2C1=O | > 11.4 | -11.9 | – | -3.82 | 8.91 | > 46 | > 9.22 | inactive | inactive | -9.6% [at 2.29 µM]
C[C@@]1(CCOCc2ccccc2)NC(=O)NC1=O | > 11.4 | 7.73 | inactive | -2.8 | 8.58 | > 46 | > 9.22 | inactive | inactive | –
COc1cc(NCCC(=O)O)c2ncccc2c1 | > 11.4 | 2.4 | inactive | 2.69 | -1.17 | > 46 | > 9.22 | inactive | inactive | –
O=C(O)c1ccccc1C(=O)Nc1cc2c(cc1Br)-c1ccccc1C2=O | > 11.4 | -2.84 | 0.631 µM (active) | 10.3 | -5.27 | > 46 | > 9.22 | inactive | inactive | –
CCOC(=O)CCCN | > 11.4 | -4.22 | 6.31 µM (active) | 2.34 | 8.34 | > 46 | > 9.22 | inactive | inactive | –
O=C(O)c1cccc(C(=O)O)c1S(=O)Cc1ccccc1 (centres undefined) | > 11.4 | 5.26 | inactive | 7.39 | 6.2 | > 46 | > 9.22 | inactive | inactive | –
Cn1c(=O)c2[nH]c(CS(=O)(=O)Cc3nc4c([nH]3)c(=O)n(C)c(=O)n4C)nc2n(C)c1=O | > 11.4 | -5.52 | – | -4.99 | -2.96 | > 46 | > 9.22 | inactive | inactive | -21.1% [at 2.29 µM]
CC1=C[N+](=O)c2ccccc2[N+]1=O | > 11.4 | 5.1 | 6.31 µM (active) | 13.8 | 0.919 | > 46 | > 9.22 | inactive | inactive | –

SMILES | Potency [1] [µM] | activity change, negative = inhibition [2] [%] | Potency [3] | activity change, negative = inhibition [4] [%] | activity, negative = inhibition [5] [%] | Potency [6] [µM] | Potency [7] [µM] | Potency [8] | Potency [9] | activity change, negative = inhibition [3]
NCS(=O)(=O)O | > 11.4 | -4.59 | – | 2.65 | -0.0948 | > 46 | > 9.22 | inactive | inactive | -5.6% [at 2.29 µM]
Cc1ccc(S(=O)(=O)Nc2ccccc2C(=O)c2ccc(C)c(C)c2)cc1 | > 11.4 | 5.46 | 0.631 µM (active) | 2.8 | -2.64 | > 46 | > 9.22 | inactive | inactive | –
O=C(O)[C@@H]1CS[C@@]2(CCCN(Cc3ccccc3)C2)N1 | > 11.4 | 8.03 | – | 18.2 | 2.47 | > 46 | > 9.22 | inactive | inactive | -12% [at 2.29 µM]
O=C1CC[C@H](NC(=O)c2ccccc2)C(=O)N1 | > 11.4 | 5.12 | inactive | 4.46 | 2.96 | > 46 | > 9.22 | inactive | inactive | –
Nc1nc(SCc2ccccc2Cl)cc(C(=O)O)n1 | > 11.4 | -13.8 | – | 1.52 | 4.58 | > 46 | > 9.22 | inactive | inactive | 6.2% [at 2.29 µM]
CN(C)CN1C(=O)S/C(=C2/C(=O)N(CN(C)C)c3ccccc32)C1=O | > 11.4 | -4.12 | 0.794 µM (active) | 9.46 | -0.139 | > 46 | > 9.22 | inactive | inactive | –
Cn1c(=O)c2[nH]c([C@@H]3CC(=O)C[C@H](c4nc5c([nH]4)c(=O)n(C)c(=O)n5C)N3)nc2n(C)c1=O | > 11.4 | 3.07 | – | 19 | 6.09 | > 46 | > 9.22 | inactive | inactive | -18.2% [at 2.29 µM]
COc1ccc2nccc(SCC(=O)O)c2c1 | > 11.4 | 7.58 | 3.98 µM (active) | 6.79 | -2.7 | > 46 | > 9.22 | inactive | inactive | –
O=C(O)C/C(=C\c1ccccc1)C(=O)O | > 11.4 | 7.15 | inactive | -2.46 | 10.5 | > 46 | > 9.22 | inactive | inactive | –
Nc1ncnc2c1ncn2CCCCC(=O)O | > 11.4 | 10.7 | inactive | 13.9 | -0.241 | > 46 | > 9.22 | inactive | inactive | –
NCC[C@H](N)C(=O)O | > 11.4 | -2.63 | – | 8.74 | -3.44 | > 46 | > 9.22 | inactive | inactive | -8.9% [at 2.29 µM]
O=C(O)C[C@H]1OCC=C2C[N@@+]3([O-])CC[C@]45c6ccccc6N[C@@H]4[C@@H]1[C@H]2C[C@H]53 | > 11.4 | 9.8 | – | 1.94 | 3.39 | > 46 | > 9.22 | inactive | inactive | -14.3% [at 2.29 µM]
O=C(O)c1c(-c2c3ccc(=O)cc-3oc3cc(O)ccc23)cc2ccccc2c1-c1ccccc1 | > 11.4 | 8.03 | – | 2.16 | 3.5 | > 46 | > 9.22 | inactive | inactive | -17.6% [at 2.29 µM]
CN1CCN(c2nc3c(c(=O)n(C)c(=O)n3C)n2C)CC1 | > 11.4 | -1.63 | – | 1.71 | -1.51 | > 46 | > 9.22 | inactive | inactive | -16.8% [at 2.29 µM]
Nc1nc(N)c2nn(-c3ccc(C(=O)O)cc3)nc2n1 | > 11.4 | -3.5 | – | 6.6 | -0.747 | > 46 | > 9.22 | inactive | inactive | -13.4% [at 2.29 µM]
